Screens from PubChem BioAssay.
LANA-H2B inh – blocks KSHV LANA binding to histone H2A/H2B | Q9QR71 | cell-free LANA-H2A/H2B peptide, fluorescence polarization | inhibition, % (concentration not given with the values) | 320,000 tested, 0.6% active | AID 2629; in the data active = inhibition mostly above about 10%, no sharp cut-off; inactive = mostly below about 6.7%
HDAC3 inhib – blocks human histone deacetylase 3; recombinant HDAC3, fluorogenic peptide/trypsin coupled, fluorescence; inhibition, % at 8.3 µM; 320,000 tested, 0.15% active; in the data active = inhibition above about 26%, passing the limit was not always enough
hiPSC survival – enhancers of human iPSC single-cell survival; AID 602274; hiPSC single-cell survival, ATPlite luminescence; 100% = ROCK inhibitor wells, 0% = DMSO; 360,000 tested, 0.044% active; survival enhancement, % at 20 µM; in the data active = survival enhancement above about 18%;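 also: cells exposed to compounds for 16 hours before the ATP read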
DAGLB inhibitor – diacylglycerol lipase beta (human) inhibition | Q8NCG7 | HEK293T DAGLB membrane lysate, EnzChek fluorogenic substrate | inhibition, % at 5.17 µM | 340,000 tested, 0.059% active | AID 504411; in the data active = inhibition above about 34%
Target sequence (Q8NCG7 whole entry, looked up): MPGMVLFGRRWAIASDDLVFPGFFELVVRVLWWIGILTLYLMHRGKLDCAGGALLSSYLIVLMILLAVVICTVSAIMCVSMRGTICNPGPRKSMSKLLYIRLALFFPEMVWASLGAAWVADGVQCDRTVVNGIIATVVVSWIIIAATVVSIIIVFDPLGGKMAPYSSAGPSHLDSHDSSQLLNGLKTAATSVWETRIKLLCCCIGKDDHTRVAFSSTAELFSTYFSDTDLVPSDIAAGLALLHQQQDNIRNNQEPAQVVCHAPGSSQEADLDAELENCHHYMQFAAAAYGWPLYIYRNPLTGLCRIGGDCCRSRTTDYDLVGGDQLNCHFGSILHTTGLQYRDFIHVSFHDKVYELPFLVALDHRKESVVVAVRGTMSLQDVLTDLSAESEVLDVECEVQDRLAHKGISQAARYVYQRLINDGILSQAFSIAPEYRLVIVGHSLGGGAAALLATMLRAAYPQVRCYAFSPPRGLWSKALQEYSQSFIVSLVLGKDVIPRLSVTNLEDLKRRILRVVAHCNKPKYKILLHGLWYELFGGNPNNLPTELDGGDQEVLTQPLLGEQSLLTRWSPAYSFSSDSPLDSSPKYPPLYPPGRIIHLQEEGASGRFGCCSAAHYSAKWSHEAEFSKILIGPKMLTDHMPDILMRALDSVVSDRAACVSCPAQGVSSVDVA
Hits are given with their value. The list is not random: actives were taken first. Their share in the collection is about 0.79%.

For Cc1ccc(S(=O)(=O)C2(C(=O)Nc3ccc(Br)cc3)CC2)cc1 the results were LANA-H2B inh inactive, HDAC3 inhib inactive, hiPSC survival inactive and DAGLB inhibitor inactive.
COc1ccc([C@H]2CC(=O)C=C(c3ccc(F)nc3)C2)cc1OC was read as LANA-H2B inh inactive, HDAC3 inhib inactive, hiPSC survival inactive and DAGLB inhibitor inactive.
`CN(C(=O)COC(=O)c1ccc(C(C)(C)C)cc1)C1CCS(=O)(=O)C1` (stereo unspecified) gave LANA-H2B inh inactive, HDAC3 inhib inactive, hiPSC survival inactive and DAGLB inhibitor inactive.
`COc1ccc(C(C(=O)NC(C)(C)C)N(CCC(C)C)C(=O)CCC(=O)Nc2cc(C)on2)cc1` (stereo unspecified) gave LANA-H2B inh 19, HDAC3 inhib inactive, hiPSC survival inactive and DAGLB inhibitor inactive.
For Cc1cc(C(=O)N2CCCC2C(=O)O)c(C)o1 (stereo unspecified) the results were LANA-H2B inh 18, HDAC3 inhib inactive, hiPSC survival inactive and DAGLB inhibitor inactive.
CCc1cc2ccc(C)cc2nc1SCC(=O)c1ccc(NC(C)=O)cc1 was read as LANA-H2B inh inactive, HDAC3 inhib 68, hiPSC survival inactive and DAGLB inhibitor inactive.
Screening COc1ccc(CNC2CCCc3ccccc32)cc1OC (stereo unspecified) returned LANA-H2B inh 31, HDAC3 inhib inactive, hiPSC survival inactive and DAGLB inhibitor inactive.
Screening CC(Nc1nc(-c2ccc3c(c2)NC(=O)CO3)cs1)c1ccccc1 (stereo unspecified) returned LANA-H2B inh inactive, HDAC3 inhib 36, hiPSC survival inactive and DAGLB inhibitor inactive.
For CCCCNC(=O)CSc1nc(CCC)nc2ccccc12 the results were LANA-H2B inh inactive, HDAC3 inhib inactive, hiPSC survival inactive and DAGLB inhibitor inactive.
CCCN1CCC(NC(=O)Nc2ccc(Br)cc2)CC1 was read as LANA-H2B inh 18, HDAC3 inhib inactive, hiPSC survival inactive and DAGLB inhibitor inactive.
`Cc1c(Cc2ccccc2)c(=O)oc2c(CN(C)C)c(O)c(Cl)cc12` gave LANA-H2B inh 5.7, HDAC3 inhib inactive, hiPSC survival inactive and DAGLB inhibitor inactive.
`CS(=O)(=O)N(CC(=O)NCCSc1ccc(Cl)cc1)c1ccc2c(c1)OCO2` gave LANA-H2B inh 19, HDAC3 inhib inactive, hiPSC survival inactive and DAGLB inhibitor inactive.
Screening CN1CCN(CC(=O)Nc2ccc([N+](=O)[O-])cc2Br)CC1 returned LANA-H2B inh inactive, HDAC3 inhib inactive, hiPSC survival inactive and DAGLB inhibitor inactive.
For O=C(Nc1ccccc1[N+](=O)[O-])C1COc2ccccc2O1 (stereo unspecified) the results were LANA-H2B inh inactive, HDAC3 inhib inactive, hiPSC survival inactive and DAGLB inhibitor inactive.
`CC1(C)Cc2ccccc2C(C(Cc2ccccc2)C(N)=O)=N1` (stereo unspecified) gave LANA-H2B inh 6.5, HDAC3 inhib inactive, hiPSC survival inactive and DAGLB inhibitor inactive.
`CCC(C)NC(=O)CSc1nc2ccccc2c(=O)n1-c1c(C)n(C)n(-c2ccccc2)c1=O` (stereo unspecified) gave LANA-H2B inh 100, HDAC3 inhib inactive, hiPSC survival inactive and DAGLB inhibitor inactive.
COc1ccccc1C(=O)O/N=C(\c1ccccc1)c1ccncc1 was read as LANA-H2B inh inactive, HDAC3 inhib inactive, hiPSC survival inactive and DAGLB inhibitor inactive.
`C[C@@H]1CN([C@@H](C)CO)C(=O)c2cc(C#CCN(C)C)cnc2O[C@H]1CN(C)Cc1ccc2c(c1)OCO2` gave hiPSC survival inactive and DAGLB inhibitor inactive.
C=CCn1c(SCC(=O)NNC(=O)Nc2ccc(C)cc2)nnc1-c1ccccc1 was read as LANA-H2B inh inactive, HDAC3 inhib inactive, hiPSC survival inactive and DAGLB inhibitor inactive.
`CC(=O)Nc1cccc(-c2ccnc3c2CC(C)(C(=O)NCc2ccc(N(C)C)cc2)O3)c1` (stereo unspecified) gave hiPSC survival inactive.
`Cc1ccc(-c2cc(-c3ccccc3)nc(NN)n2)cc1` gave LANA-H2B inh inactive, HDAC3 inhib inactive, hiPSC survival inactive and DAGLB inhibitor inactive.
`CCOc1ccc(-c2nnn(CC#N)n2)cc1OC` gave LANA-H2B inh inactive, HDAC3 inhib inactive, hiPSC survival inactive and DAGLB inhibitor inactive.
For COc1ccc(/C=C/C(=O)O/N=C(\N)c2ccccn2)cc1OC the results were LANA-H2B inh 21, HDAC3 inhib inactive, hiPSC survival inactive and DAGLB inhibitor inactive.
For OCCCc1nc2n(n1)C(c1cccs1)C=C(c1ccccc1)N2 (stereo unspecified) the results were LANA-H2B inh 68 and HDAC3 inhib inactive.
`Cn1ncc2c(NNC(=O)c3ccccc3Cl)ncnc21` gave LANA-H2B inh inactive, HDAC3 inhib inactive, hiPSC survival inactive and DAGLB inhibitor inactive.
For COc1ccccc1CNC1CCCc2ccccc21 (stereo unspecified) the results were LANA-H2B inh inactive, HDAC3 inhib inactive, hiPSC survival inactive and DAGLB inhibitor inactive.
COC(=O)Cn1c(C(F)(F)F)nc2ccccc21 was read as LANA-H2B inh inactive, HDAC3 inhib inactive, hiPSC survival inactive and DAGLB inhibitor inactive.
COc1ccc(Cl)cc1NC(=O)CSc1nc2[nH]ncc2c(=O)[nH]1 was read as hiPSC survival inactive and DAGLB inhibitor inactive.
For COc1cc(NC(=O)COc2cccc3c2OC(C)(C)C3)cc(OC)c1OC the results were LANA-H2B inh 34, HDAC3 inhib inactive, hiPSC survival inactive and DAGLB inhibitor inactive.
Screening Cc1ccc(Cc2c(C)nc3nc(SCC(=O)NCCCN4CCCCCC4)nn3c2C)cc1 returned LANA-H2B inh inactive and HDAC3 inhib 33.
Screening Cc1ccc(S(=O)(=O)ON2C(=O)c3ccccc3C2=O)c(C)c1 returned LANA-H2B inh inactive, HDAC3 inhib 59, hiPSC survival inactive and DAGLB inhibitor inactive.
Screening Cc1cc2cc(CCNC(=O)CCCc3ccccc3)c(=O)[nH]c2cc1C returned LANA-H2B inh inactive, HDAC3 inhib inactive, hiPSC survival inactive and DAGLB inhibitor inactive.
Screening C=CCC[C@@H](Cc1ccc(F)cc1)C(=O)OCCNC(=O)[C@@H](CC=C)CC(=O)N[C@@H](CO)Cc1ccccc1 returned LANA-H2B inh 26, HDAC3 inhib inactive, hiPSC survival inactive and DAGLB inhibitor inactive.
For CCN1CCN(S(=O)(=O)c2ccc(C(C)(C)C)cc2)CC1 the results were LANA-H2B inh 13, HDAC3 inhib inactive, hiPSC survival inactive and DAGLB inhibitor inactive.
Screening Cc1ccc(S(=O)(=O)NNC(=O)CCCCC(=O)NNS(=O)(=O)c2ccc(C)cc2)cc1 returned LANA-H2B inh 7.7, HDAC3 inhib inactive, hiPSC survival inactive and DAGLB inhibitor inactive.
COc1ccc(CC(=O)N2CCc3cc(OC)c(OC)cc3C2C)c(OC)c1 (stereo unspecified) was read as LANA-H2B inh inactive, HDAC3 inhib inactive, hiPSC survival inactive and DAGLB inhibitor inactive.
CCCCCn1nc(C(=O)N(CCOC)c2c(N)n(CCCC)c(=O)[nH]c2=O)c2ccccc2c1=O was read as LANA-H2B inh inactive, HDAC3 inhib inactive, hiPSC survival inactive and DAGLB inhibitor inactive.
`COc1ccc(CNC(=O)CSc2nc3nc(C)cc(C)n3n2)cc1` gave LANA-H2B inh inactive, HDAC3 inhib inactive, hiPSC survival inactive and DAGLB inhibitor inactive.
